Hits are enriched below; roughly 6.7% of the tested compounds scored in any of these assays.
KB-3-1 tox – KB-3-1 parental cell cytotoxicity | KB-3-1 viability, CellTiter-Glo ATP luminescence, 72 h | Potency, µM (top dose mostly 46.1 µM), hits mostly cytotoxic | 400,000 compounds, 1.4% hits; note: % is set by controls: 0 for no effect and ±100 for the full control effect; nearly all actives have a fitted effect of over 60% in size
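Cells are dispensed, compounds pinned in, plates held at 37 °C for 72 h, then CellTiter-Glo is added and luminescence read after 10 minutes. Cell line: parental KB-3-1 in phenol-red-free DMEM, 10% FBS.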
MCF10A rerep – DNA re-replication induction in MCF 10a cells | Potency, µM (top dose mostly 46.1 µM), for inactives: at the top dose activity, positive = re-replication, hits mostly activators | 350,000 compounds, 2.9% hits | MCF 10A DNA re-replication, Hoechst nuclear intensity, 48 h; note: % of control where 0% means no effect; nearly all actives have a fitted effect of over 50% in size
PINK1 modulator – PINK1 expression modulation; Potency, µM (highest dose often 76.6 µM), inactives show at the highest dose activation (PINK1 increase), actives largely listed as activators; 410,000 compounds, 0.2% hits; PINK1 immunofluorescence, high-content cytometry, 24 h; active = well fitted activation curve with a large enough effect; inconclusive = small, poorly fitted or top-dose-only effect; cell line not stated here; note: % of control where 0% means no effect; nearly all actives have a fitted effect of over 65% in size
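Cells are seeded, rested 12 hours, then given compound at five concentrations or DMSO for 24 hours. After fixation, blocking and antibody staining, PINK1 amount and mitochondrial localization are scored; CCCP serves as control.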
SW480 rereplic – DNA re-replication induction in SW480 cells | SW480 DNA re-replication, Hoechst DNA content imaging, 48 h | Potency, µM (titrated, usually from 46.1 µM), without a hit: at the highest dose re-replication activation, most hits filed as activators | 340,000 compounds, 1.8% hits | AID 624297; note: % of control where 0% means no effect; nearly all actives have a fitted effect of over 55% in size
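Hoechst fluorescence of nuclei (405 nm excitation, 500-530 nm emission) measured by plate-scanning imager after 48 hr compound exposure at 37 C; re-replication scored as increased number of nuclei with elevated intensity.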
KB-V1 MDR tox – kills drug-selected multidrug resistant KB-V1 cells | KB-V1 MDR cells viability, CellTiter-Glo, 72 h | Potency, µM (top dose mostly 46.1 µM), hits mostly cytotoxic | 400,000 compounds, 3.4% hits; note: % is set by controls: 0 for no effect and ±100 for the full control effect; nearly all actives have a fitted effect of over 60% in size
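Cells of the MDR subline KB-V1 are plated, dosed with compound at multiple concentrations, and incubated 72 h at 37 degrees C; CellTiter-Glo is then added and luminescence read after 10 min.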
An asterisk follows results filed as active; i = inactive; ? = inconclusive; . = not tested or not shown; ! = not active in a repeat; [ ] = remark or other dose. Unless noted, calls come from the whole dose curve; as a rule, active = well fitted curve in the direction sought with a large enough effect; inconclusive = small, poorly fitted or top-dose-only effect, or another doubt; inactive = no such curve, though single readings can be large; an effect the other way counts as inactive or inconclusive. Potency is the fitted concentration of half-maximal effect.

SMILES	KB-3-1 tox	MCF10A rerep	PINK1 modulator	SW480 rereplic	KB-V1 MDR tox
CCc1ccc(/C=N/NC(=O)c2cc(C3CC3)nc3ccc(Br)cc23)s1	4.6µM*	1.6µM*	?	18µM*	4.1µM*
Cn1cc(C(C[N+](=O)[O-])c2ccccc2)c2ccccc21 (configuration not stated)	?	13µM*	5%	10µM*	?
Cc1ccc(CSc2nnc(-c3cccc(S(=O)(=O)N4CCOCC4)c3)n2CC(C)C)cc1	23µM*	24%	-1%	6%	4.6µM*
C/C(=N\N=C(/N)SC1CC(=O)N(c2ccc(Cl)cc2)C1=O)c1cccs1 (configuration not stated)	i	?	-1%	19%	i
Cc1cnc(=O)[nH]c1SCC(=O)c1ccc(F)cc1	i	18µM*	3%	74%	i
Clc1ccc(-c2cn(-c3ccccc3)c3[n+]2CCS3)cc1	13µM*	14%	5%	9%	i
COc1ccc(NC(=O)CSc2nc3ccc(OC)cc3[nH]2)cc1	i	-3%	-1%	-7%	i
CN1CCN(C(CNC(=O)C(=O)Nc2ccc(F)cc2F)c2ccc3c(c2)OCO3)CC1 (configuration not stated)	i	.	-1%	.	i
CCOC(=O)C1CCCN(C(=O)c2ccc(F)c(Cl)c2)CC1 (configuration not stated)	i	.	1%	.	i
O=C1c2ccccc2C(=O)N1CCOCCN1C(=O)c2ccccc2C1=O	i	2%	-2%	-9%	i
O=C1/C(=C/c2ccccn2)COc2ccccc21	i	?	9%	?	i
O=C(NC1CC2CCCC(C1)N2C(=O)Nc1ccccc1Cl)C1CC1 (configuration not stated)	i	-14%	3%	-27%	i
CC1CCCCN1C(=O)CSc1nnc2c(n1)[nH]c1ccc(F)cc12 (configuration not stated)	i	6%	6%	-4%	i
O=C1CN(C(=O)c2cccc(Br)c2)C(c2ccccc2)c2cc(Cl)ccc2N1 (configuration not stated)	i	.	-2%	.	?
CCN(Cc1ccccc1)S(=O)(=O)CCNC(=O)c1ccc(OC)cc1	i	-1%	3%	-61%	i
Cc1cc2n(n1)CCCN2C(=O)Nc1cccc(C)c1C	i	.	1%	.	i
Cc1ccc(C(=O)Nc2ncc3c(Cl)cccc3n2)cc1	?	22%	9%	?	18µM*
CC(C)N(C(=O)NC(=O)Nc1ccc(S(=O)(=O)N2CCCC2)cc1)S(C)(=O)=O	i	0.65µM*	0%	2%	i
CCN1CCCC1CNC(=O)c1cnn(-c2nccc(-c3ccco3)n2)c1C1CC1 (configuration not stated)	.	.	-1%	.	.
Cc1cc(NC(=O)/C=C/c2cccc(F)c2)n(-c2nc3ccccc3[nH]2)n1	?	16µM*	5%	?	?
CCOC(=O)/C=C1/SCC(=O)N1CC(=O)Nc1cccc(F)c1	i	-4%	1%	1%	i
COc1ccc(CCn2c(=O)c3ccccc3n(CC(=O)Nc3cccc(C)c3)c2=O)cc1OC	i	.	5%	.	i
O=C(Cn1cc(S(=O)(=O)Cc2ccccc2)c2ccccc21)Nc1ccccc1	i	22%	11%	-2%	18µM*
CCc1ccc(NC(=O)CSc2ccc(-c3ccccn3)nn2)cc1	?	12µM*	4%	12%	i
Cc1cc(NC(=O)CSc2ccc3c(c2)OCCO3)no1	i	-2%	-3%	-13%	i
SMILES	KB-3-1 tox	MCF10A rerep	PINK1 modulator	SW480 rereplic	KB-V1 MDR tox
COc1ccc([C@H]2C[C@H](O)[C@@H](n3cc(C4CC4)nn3)CN2C(=O)C2CCCCC2)cc1	i	.	0%	.	i
O=C(/C=C/c1ccc(S(=O)(=O)N2CCOCC2)cc1)NC(=S)Nc1ccc(Cl)cc1Cl	i	16µM*	1%	?	i
COc1ccc(N2CCN(C(=O)CCCCCn3c(=S)[nH]c4ccc(N5CCOCC5)cc4c3=O)CC2)cc1	i	.	2%	.	?
CSCCC(C(=O)NC(C)(C)C)n1c(-c2cccc(NC(C)=O)c2)nc2ccccc21 (configuration not stated)	i	.	.	.	i
COC(=O)c1c(NC(=O)c2ccccc2N(C)S(=O)(=O)c2ccccc2)sc2c1CCCC2	4.6µM*	?	3%	12µM*	6.5µM*
CCOc1ccccc1C(=O)NC1CCNCC1	i	4%	0%	-5%	?
COc1ccc(CCNC(=O)c2ccc3nc(Cc4ccccc4)oc3c2)cc1OC	i	.	0%	.	i
Cc1c(C(=O)Nc2ccc3c(c2)OCCO3)sc2nc(-c3ccccc3)cn12	?	-1%	-2%[38.3 µM]	-1%	12µM*
O=C(CNCc1ccccc1)Nc1ccccc1-c1ccccc1	i	23µM*	1%	-3%	i
Cc1csc(NC(=O)c2nc(-c3ccccc3)n(-c3ccccc3)n2)n1	?	7%	-2%	-5%	10µM*
Cc1cc(C)c(C(=O)/C=C/c2ccc(C(C)C)cc2)c(=O)[nH]1	i	13µM*	1%	?	16µM*
Cc1cc(-c2ccnc(-n3ncc(C(=O)N(C)CC(O)c4ccccc4)c3C)n2)c(C)s1 (configuration not stated)	.	.	-1%	.	.
N#Cc1c(NCCN)nc(-c2ccco2)c2c1CCCC2	?	12µM*	-3%	18µM*	?
COc1cc(-c2nc3sccn3c2Nc2c(C)cccc2C)ccc1O	.	.	0%	.	.
COc1ccc(S(=O)(=O)N2CCc3ccccc32)cc1C(=O)Nc1ccc(NC(C)=O)cc1	i	23µM*	7%	?	i
Cc1ccccc1OCCC(=O)Nc1ccccc1C(=O)N1CCCCC1	i	6%	-1%	-9%	8.2µM*
CCc1nc2ccc(C(=O)NCCOc3ccc(OC)cc3)cn2c1N(C)CCCc1ccccc1	?	.	2%	.	i
O=C1c2ccccc2C(=O)N1CCCc1c[nH]c2ccccc12	i	?	-1%	26%	21µM*
Cn1nc(-c2ccc(Cl)cc2)c2cc(C(=O)NCCCN3CCCC3)sc21	?	23µM*	-1%	?	i
CCOc1ccc(C(=O)c2ccc(OCC)c(N)c2)cc1N	?	18µM*	1%	?	i
CC(=O)c1ccc(N2CCN(C(=O)c3cc(-c4ccncc4)nc4ccc(Cl)cc34)CC2)cc1	i	1%	-2%	-4%	9.2µM*
Cc1ccc(NC(=O)CSc2nnc(-c3cnccn3)n2Cc2ccco2)cc1	i	11%	-3%[38.3 µM]	-3%	7.3µM*
Cc1ccccc1NC(=O)COC(=O)c1ccc(S(C)(=O)=O)c([N+](=O)[O-])c1	21µM*!	?	1%	7.3µM*	i
CN1CCN(C(=O)CCNC(=O)Cn2ccc3ccccc3c2=O)CC1	i	3%	-2%	0%	i
CC(C)(C)c1ccc(CN2N=Nc3ccccc3S2(=O)=O)cc1	12µM*	?	0%	?	8.2µM*
COc1ccc(NC(=O)CCOc2ccc(C)cc2)cc1S(=O)(=O)N1CCOCC1	i	1%	-2%	-9%	18µM*
CC(C)c1ccc(Nc2nc(Cl)nc(NCc3ccco3)n2)cc1	?	23µM*	1%	5.8µM*	i
